An excerpt weighted towards active compounds, which were near 0.82% of everything screened.
Cardiac RTF inh: cardiac RTF calcium sensitivity inhibitors, primary screen, biochemical, IANBD-TnC fluorescence, EC70 calcium; IANBD-labeled cardiac RTF, Ca2+ fluorescence; inhibition, % at 7.15 µM; AID 493244, 2011; hit rate 0.12% among 340,000; Troponin I, cardiac muscle (Homo sapiens) + Troponin T, cardiac muscle (Homo sapiens) + …;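 active = inhibition above the mean inhibition of all tested compounds plus 3 SD, cut at about 17% in these data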;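 note: assay run at fixed EC70 calcium of 1.6 mM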
RTF Ca sens act: cardiac RTF calcium sensitivity activators, primary screen, biochemical, IANBD-TnC fluorescence, EC20 calcium. Troponin I, cardiac muscle (Homo sapiens) + Troponin T, cardiac muscle (Homo sapiens) + …. IANBD-labeled TnC RTF fluorescence at EC20 calcium; 0% EC20 calcium, 100% full calcium. activation, % at 7.2 µM. hit rate 0.24% among 340,000;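 active = activation above the mean over all tested compounds plus 3 SD, cut at about 30% in these data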;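 note: rise in fluorescence read as greater calcium sensitivity of cardiac thin filaments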
Keap1-Nrf2 PPI: Keap1-Nrf2 protein-protein interaction inhibitors, primary screen, biochemical, fluorescence polarization, single point. inhibition, % at 9.4 µM. Kelch-like ECH-associated protein 1 (Homo sapiens), Q14145. Keap1 Kelch-Nrf2 peptide fluorescence polarization, 1536-well. hit rate 0.15% among 340,000; in the data active = inhibition above about 12%;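 note: human Keap1 Kelch domain with fluorescein labeled Nrf2 9mer peptide probe; 0% = neutral control wells and 100% = peptide positive control; higher means more block of Keap1 binding to Nrf2 peptide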
eLon inh: inhibitors of E. coli Lon protease, primary screen, biochemical, fluorescence polarization; P0A9M0; purified E. coli Lon protease; inhibition, % at 7.94 µM; hit rate 0.42% among 360,000; AID 602123, 2011; in the data active = inhibition above about 13%, passing the limit was not always enough;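 note: 0% = enzyme with probe and DMSO and 100% = no enzyme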
C-LANA FP: inhibitors of KSHV C-LANA binding to DNA, primary screen, biochemical, fluorescence polarization, FAM-LBS DNA, MBP-C-LANA, single point; Kaposi's sarcoma herpesvirus LANA C-terminal domain (residues 932-1162) DNA binding; hit rate 0.078% among 340,000; inhibition, % at 9 µM;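 active = highest replicate inhibition at or above 60% at 9 µM, even if other replicates fall short; inactive = all replicates below 60% inhibition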;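 note: 0% = neutral control wells and 100% = 4 µM acridine orange control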
* = called active by the depositor; i = inactive; / = no result given; + = active, no number.

SMILES | Cardiac RTF inh | RTF Ca sens act | Keap1-Nrf2 PPI | eLon inh | C-LANA FP
CCOc1ccc2nc3cc(NCc4ccc(OC)cc4)ccc3c(N)c2c1 | -81 | 76* | -1 | -25 | 2
Cc1ccc(-n2cnnn2)c2cccnc12 | -3 | 4 | -6 | 0 | 0
CCN(CC)c1ccc(C=C2SC(=S)NC2=O)cc1 | -380 | 241* | -26 | i | -26
CN(C)c1ccc(/C=C/C(=O)c2ccc3c(c2)OCO3)cc1 | -104 | 92* | -113 | i | 3
Cc1oc(/N=C/c2ccccc2O)c(C#N)c1C | -5 | 0 | -1 | 6 | 3
CC(=O)c1c(C)[nH]c(C(=O)OCc2ccccc2)c1C | 2 | 4 | -3 | -2 | 9
Cc1cc(/C=C2\SC(=S)N(C)C2=O)c(C)n1-c1ccccc1O | -44 | 44* | -12 | -181 | 5
O=C(NC1CCCCC1)c1cccc2c1C(=O)c1ccc(N3CCC(Cc4ccccc4)CC3)cc1S2(=O)=O | -155 | 90* | -5 | -379 | 8
CN1CCS/C1=C/C=C1\SC(=S)N(CC(=O)O)C1=O | -431 | 249* | -421 | i | -101
Cc1onc(-c2ccccc2)c1C(=O)Nc1cccc2nsnc12 | 0 | 1 | -6 | 5 | 116*
Cc1cccc(NC(=O)c2sc(NC(=O)COc3ccccc3)c(C#N)c2C)c1C | 6 | 0 | 3 | 7 | 1
O=C(c1cccc(Br)c1)N1CCCc2ccccc21 | 6 | -4 | 2 | 8 | -1
CN(C)c1ccc(CC(=O)N2CCCCC2c2cc(C(=O)Nc3cccc4c3CCCC4)no2)cc1 (stereo unspecified) | / | / | / | 1 | /
O=C(NCCCN1CCOCC1)C(=O)NCCc1ccccc1 | -7 | 0 | -6 | -12 | 1
O=c1ccc2cc3c([nH]c4ccc(Br)cc43)oc-2c1O | 24* | -32 | 55* | -32 | 10
C(=Cc1nc2ccccc2o1)c1ccc2c(c1)OCO2 | / | / | / | 6 | /
CC(C)(C)C(=O)/C=c1\[nH]c(=O)/c(=C\c2ccc(F)cc2)s1 | -3 | 2 | -1 | 2 | -1
COc1ccccc1Cc1c(-c2ccco2)nc2ccc(C)cn12 | / | / | / | -12 | /
Cc1cc2cc(CNC(=O)c3ccc4c(c3)OCO4)ccc2n1C | -7 | -2 | 2 | 25* | 1
O=C(O)CCNc1cc(N2CCN(C(=O)c3ccco3)CC2)c2noc3c2c1C(=O)c1ccccc1-3 | -9 | 139* | -261 | 25 | -16
Nc1nnc(SCC(=O)Nc2cc(C(F)(F)F)ccc2N2CCOCC2)s1 | 2 | -2 | -3 | 5 | -1
C[C@@H]1CN([C@H](C)CO)C(=O)c2cc(Br)cnc2O[C@@H]1CN(C)Cc1ccc(F)cc1 | / | / | / | -7 | /
Cc1ccccc1C1=C/C(=C(\SS/C(C(=O)c2ccc(OCC(=O)O)c(Cl)c2Cl)=C2\C=C(c3ccccc3C)SS2)C(=O)c2ccc(OCC(=O)O)c(Cl)c2Cl)SS1 | -14 | -44 | 5 | -8 | 100*
O=C(NCc1cccc(Cl)c1)c1ccc(-n2cncn2)c2ccoc12 | / | / | / | -3 | /
O=C1NC[C@@H](CCCCN2C[C@H](Cc3ccccc3)N(CC3CCCCC3)C(=O)C2=O)N(CC2CCCCC2)C1=O | / | / | / | -6 | /
SMILES | Cardiac RTF inh | RTF Ca sens act | Keap1-Nrf2 PPI | eLon inh | C-LANA FP
CCN1/C(=C/c2ccc3cc(C)ccc3[n+]2CC)Sc2cc(C)ccc21 | -105 | 51* | -19 | -147 | -9
CCCCOCCCNC(=O)C[C@@H]1C[C@@]2(C(=O)OCC)CCCC=C2N(Cc2ccco2)C1=O | / | / | / | -6 | /
O=C1CC(c2ccc(O)c(O)c2)Oc2c1ccc(O)c2O (stereo unspecified) | -1 | -6 | -2 | -9 | 97*
COc1cc(/C=C2\SC(=Nc3ccccc3)NC2=O)cc(Cl)c1O | -92 | 63* | -8 | -489 | -31
COc1cccc(NS(=O)(=O)c2ccc3c(c2)C2C=CCC2C(c2ccc(C(=O)O)cc2)N3)c1 (stereo unspecified) | 11 | -22 | 7 | 5 | 104*
CCC(C)CNC(=O)c1[nH]c(C(F)(F)F)nc1-c1ccccc1 (stereo unspecified) | / | / | / | -15 | /
